ChEMBL document CHEMBL3988442, “University of Dundee, Small-Polar-MMV Screening Library” (2021)
For some assays here: Potency and affinity values are given separately.

Key:
Set-up in all cases: scale not given: direction of the effect not stated beside the values
[1] = biological target: Protein translocase subunit SecA (Escherichia coli (strain K12)) (UniProt P10408); assay: Assay to Identify E. coli SecA ATPase Inhibitors; type: functional; details: 30 µM
[2] = biological target: T1, Ubiquitin-activating enzyme e1, putative (Leishmania donovani (strain BPK282A1)) (UniProt E9BSI1); assay: Leishmania donovani Ubiquitin Activating Enzyme (LdE1); type: functional; details: 30 µM
T1 sequence (whole entry): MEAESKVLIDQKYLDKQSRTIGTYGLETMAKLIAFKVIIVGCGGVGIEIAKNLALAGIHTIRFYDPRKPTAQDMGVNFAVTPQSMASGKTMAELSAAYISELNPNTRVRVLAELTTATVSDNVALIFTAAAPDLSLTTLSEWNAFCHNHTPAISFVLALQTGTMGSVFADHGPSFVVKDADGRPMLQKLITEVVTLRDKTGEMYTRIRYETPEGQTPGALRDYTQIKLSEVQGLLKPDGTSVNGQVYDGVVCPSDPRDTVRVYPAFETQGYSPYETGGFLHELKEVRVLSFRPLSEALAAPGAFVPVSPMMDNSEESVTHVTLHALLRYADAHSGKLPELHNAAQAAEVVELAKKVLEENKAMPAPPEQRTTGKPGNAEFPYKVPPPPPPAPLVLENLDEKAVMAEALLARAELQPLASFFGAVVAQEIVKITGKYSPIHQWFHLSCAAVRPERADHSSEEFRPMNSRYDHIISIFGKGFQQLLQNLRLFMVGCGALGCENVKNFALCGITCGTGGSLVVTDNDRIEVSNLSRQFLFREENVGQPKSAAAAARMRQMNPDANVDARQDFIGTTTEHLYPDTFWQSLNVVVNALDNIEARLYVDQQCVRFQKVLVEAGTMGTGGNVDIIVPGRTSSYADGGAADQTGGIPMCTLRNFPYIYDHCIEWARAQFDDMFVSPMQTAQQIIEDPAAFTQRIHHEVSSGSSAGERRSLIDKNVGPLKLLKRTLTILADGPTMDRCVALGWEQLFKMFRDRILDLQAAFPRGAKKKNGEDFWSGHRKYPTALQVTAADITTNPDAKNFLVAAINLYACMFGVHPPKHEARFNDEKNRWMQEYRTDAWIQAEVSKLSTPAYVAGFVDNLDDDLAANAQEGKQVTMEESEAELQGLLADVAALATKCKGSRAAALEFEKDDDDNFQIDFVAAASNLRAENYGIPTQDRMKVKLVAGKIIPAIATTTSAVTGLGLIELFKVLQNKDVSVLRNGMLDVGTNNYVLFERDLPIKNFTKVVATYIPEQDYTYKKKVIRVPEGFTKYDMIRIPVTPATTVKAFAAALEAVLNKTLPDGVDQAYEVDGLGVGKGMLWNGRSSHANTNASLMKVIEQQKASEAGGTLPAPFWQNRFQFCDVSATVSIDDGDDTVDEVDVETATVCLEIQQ

[3] = biological target: AMP-activated protein kinase, AMPK (Homo sapiens) (UniProt P54646+O43741+P54619+Q9UGJ0+Q9Y478+Q13131+Q9UGI9); assay: AMP-dependent Kinase enzyme assay. An in vitro enzyme assay that detects ADP turnover that is directly proportional to AMPK activity. This uses naive AMPK that is activated during the assay with MK-8722; type: functional; details: 30 µM
[4] = biological target: Sialic acid-binding Ig-like lectin 9 (Homo sapiens) (UniProt Q9Y336); assay: Hs-Siglec9 ALPHAscreen SOP 20170721; details: 10 µM
Sialic acid-binding Ig-like lectin 9 (Homo sapiens), sequence (Q9Y336 whole entry): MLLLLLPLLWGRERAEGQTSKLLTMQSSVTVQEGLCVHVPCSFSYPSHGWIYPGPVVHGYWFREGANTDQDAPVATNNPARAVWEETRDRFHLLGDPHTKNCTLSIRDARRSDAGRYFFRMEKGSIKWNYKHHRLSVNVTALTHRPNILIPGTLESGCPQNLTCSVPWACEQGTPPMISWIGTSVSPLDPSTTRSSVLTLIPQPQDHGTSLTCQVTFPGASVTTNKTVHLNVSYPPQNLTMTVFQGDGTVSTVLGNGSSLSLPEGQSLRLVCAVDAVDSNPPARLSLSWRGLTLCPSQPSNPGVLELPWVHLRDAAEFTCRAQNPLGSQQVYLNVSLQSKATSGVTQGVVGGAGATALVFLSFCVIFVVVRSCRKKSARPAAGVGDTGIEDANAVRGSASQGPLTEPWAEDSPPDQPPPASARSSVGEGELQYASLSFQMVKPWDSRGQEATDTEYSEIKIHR

[5] = test system: Trypanosoma cruzi; assay: Trypanosoma cruzi phosphomannomutase and mannose-1-phosphate guanylyltransferase assay; type: functional; details: 10 µM
[6] = biological target: T2, Arginase-2, mitochondrial (Homo sapiens) (UniProt P78540); assay: in vitro enzyme assay to detect the production of urea directly proportional to the activity of Arginase II; type: functional; details: 33.3 µM; also: in the data most compounds retested in dose-response had high values
T2 sequence (whole entry): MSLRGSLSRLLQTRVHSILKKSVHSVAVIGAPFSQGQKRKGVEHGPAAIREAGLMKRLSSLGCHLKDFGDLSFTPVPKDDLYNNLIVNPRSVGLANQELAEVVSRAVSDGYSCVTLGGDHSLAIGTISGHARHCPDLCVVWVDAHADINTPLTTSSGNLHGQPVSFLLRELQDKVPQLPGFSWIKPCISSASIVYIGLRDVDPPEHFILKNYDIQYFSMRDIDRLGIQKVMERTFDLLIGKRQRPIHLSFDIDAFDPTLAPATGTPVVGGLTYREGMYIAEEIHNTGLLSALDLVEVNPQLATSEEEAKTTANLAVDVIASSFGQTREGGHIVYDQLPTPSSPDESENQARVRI

[7] = biological target: T3, Proteasome subunit beta (Trypanosoma cruzi) (UniProt O96673); assay: Trypanosoma cruzi proteasome chymotrypsin-like activity (TcProtChymo) assay.; also: in the data most compounds retested in dose-response had high values; type: functional; details: 9.37 µM
T3 sequence (whole entry): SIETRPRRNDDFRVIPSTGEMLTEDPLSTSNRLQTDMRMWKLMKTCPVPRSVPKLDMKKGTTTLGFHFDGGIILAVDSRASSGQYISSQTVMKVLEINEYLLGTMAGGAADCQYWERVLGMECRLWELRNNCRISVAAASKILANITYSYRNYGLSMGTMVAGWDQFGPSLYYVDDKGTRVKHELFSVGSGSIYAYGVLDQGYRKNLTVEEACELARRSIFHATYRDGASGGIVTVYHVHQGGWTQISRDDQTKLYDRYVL

[8] = organism: Homo sapiens; assay: To identify inhibition of the IFN signalling (Jak-Stat) pathway via expression of an eGFP reporter gene under the control of an IFN-stimulated response element (ISRE) containing MxA promoter.; type: functional; details: 30 µM
[9] = biological target: T4, Tyrosyl-tRNA synthetase, putative (Trypanosoma cruzi (strain CL Brener)) (UniProt Q4DSP6); assay: Trypanosoma cruzi tyrosyl tRNA synthetase (TcYRS) _High Tyrosine SOP; type: functional; details: 30 µM; also: in the data most compounds retested in dose-response had high values
T4 sequence (whole entry): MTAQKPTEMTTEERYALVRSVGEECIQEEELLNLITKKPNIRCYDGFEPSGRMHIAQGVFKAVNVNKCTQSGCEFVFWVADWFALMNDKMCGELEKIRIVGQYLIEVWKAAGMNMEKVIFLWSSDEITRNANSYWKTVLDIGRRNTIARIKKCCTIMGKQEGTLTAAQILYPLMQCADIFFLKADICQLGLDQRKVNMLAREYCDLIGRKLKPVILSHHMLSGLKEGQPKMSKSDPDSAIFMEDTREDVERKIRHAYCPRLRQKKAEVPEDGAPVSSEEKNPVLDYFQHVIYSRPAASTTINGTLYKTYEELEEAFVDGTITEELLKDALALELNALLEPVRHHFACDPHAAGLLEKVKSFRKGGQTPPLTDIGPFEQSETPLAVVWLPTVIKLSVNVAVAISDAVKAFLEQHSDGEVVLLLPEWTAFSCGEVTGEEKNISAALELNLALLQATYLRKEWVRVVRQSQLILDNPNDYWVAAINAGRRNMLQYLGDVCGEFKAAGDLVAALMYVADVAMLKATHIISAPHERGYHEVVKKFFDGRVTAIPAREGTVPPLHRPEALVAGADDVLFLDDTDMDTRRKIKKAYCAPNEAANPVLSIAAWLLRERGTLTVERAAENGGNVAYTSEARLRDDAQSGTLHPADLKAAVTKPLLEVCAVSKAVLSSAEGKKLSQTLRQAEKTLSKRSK

[10] = biological target: T4, Tyrosyl-tRNA synthetase, putative (Trypanosoma cruzi (strain CL Brener)); assay: Trypanosoma cruzi tyrosyl tRNA synthetase (TcYRS) SOP; type: functional; details: 30 µM
[11] = biological target: Chromo domain-containing protein 1 (Saccharomyces cerevisiae (strain ATCC 204508 / S288c) (Baker's yeast)) (UniProt P32657); assay: ScCHD-1 Enzyme Inhibition Assay; type: functional; details: 30 µM; also: in the data most compounds retested in dose-response had high values
Chromo domain-containing protein 1 (Saccharomyces cerevisiae (strain ATCC 204508 / S288c) (Baker's yeast)), sequence (P32657 whole entry, the tested form may be a part): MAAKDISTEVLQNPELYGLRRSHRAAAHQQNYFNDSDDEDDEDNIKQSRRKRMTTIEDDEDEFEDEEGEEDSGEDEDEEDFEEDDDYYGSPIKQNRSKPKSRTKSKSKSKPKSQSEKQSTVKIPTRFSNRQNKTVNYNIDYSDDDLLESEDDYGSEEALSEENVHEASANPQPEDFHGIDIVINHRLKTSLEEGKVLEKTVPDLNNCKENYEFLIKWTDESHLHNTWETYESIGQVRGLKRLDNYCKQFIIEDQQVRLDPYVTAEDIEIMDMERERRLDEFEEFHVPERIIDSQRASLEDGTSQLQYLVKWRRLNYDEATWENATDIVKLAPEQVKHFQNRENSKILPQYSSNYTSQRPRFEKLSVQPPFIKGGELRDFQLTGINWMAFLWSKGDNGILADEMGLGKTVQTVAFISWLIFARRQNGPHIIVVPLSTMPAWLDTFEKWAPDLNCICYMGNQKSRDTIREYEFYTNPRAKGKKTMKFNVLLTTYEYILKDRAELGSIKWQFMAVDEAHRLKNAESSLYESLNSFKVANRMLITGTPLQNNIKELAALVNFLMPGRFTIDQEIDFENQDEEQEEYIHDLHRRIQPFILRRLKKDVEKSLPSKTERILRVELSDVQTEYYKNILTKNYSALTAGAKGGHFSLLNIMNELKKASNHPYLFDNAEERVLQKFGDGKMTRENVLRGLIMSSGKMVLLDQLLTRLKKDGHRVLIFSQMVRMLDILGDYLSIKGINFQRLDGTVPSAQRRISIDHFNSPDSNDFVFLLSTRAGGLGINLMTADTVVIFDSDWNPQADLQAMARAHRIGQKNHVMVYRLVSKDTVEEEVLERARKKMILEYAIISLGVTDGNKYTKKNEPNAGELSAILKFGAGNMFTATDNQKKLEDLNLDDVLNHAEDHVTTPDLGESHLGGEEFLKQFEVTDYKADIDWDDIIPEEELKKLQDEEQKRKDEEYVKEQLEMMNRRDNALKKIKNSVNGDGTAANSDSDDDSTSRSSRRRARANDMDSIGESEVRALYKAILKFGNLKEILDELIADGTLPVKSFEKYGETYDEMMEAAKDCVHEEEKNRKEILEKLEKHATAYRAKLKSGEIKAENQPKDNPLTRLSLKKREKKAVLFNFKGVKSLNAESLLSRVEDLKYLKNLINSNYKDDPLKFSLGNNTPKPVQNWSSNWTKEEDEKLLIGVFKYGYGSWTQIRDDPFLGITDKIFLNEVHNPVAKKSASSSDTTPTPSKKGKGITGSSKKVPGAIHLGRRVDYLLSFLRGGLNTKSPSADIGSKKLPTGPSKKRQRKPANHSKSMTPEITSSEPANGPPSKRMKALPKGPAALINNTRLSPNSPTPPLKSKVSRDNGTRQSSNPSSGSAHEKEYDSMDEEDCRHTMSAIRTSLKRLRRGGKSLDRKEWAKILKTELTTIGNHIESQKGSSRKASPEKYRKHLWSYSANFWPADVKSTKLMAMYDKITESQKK

Protein translocase subunit SecA (Escherichia coli (strain K12)), sequence (P10408 whole entry): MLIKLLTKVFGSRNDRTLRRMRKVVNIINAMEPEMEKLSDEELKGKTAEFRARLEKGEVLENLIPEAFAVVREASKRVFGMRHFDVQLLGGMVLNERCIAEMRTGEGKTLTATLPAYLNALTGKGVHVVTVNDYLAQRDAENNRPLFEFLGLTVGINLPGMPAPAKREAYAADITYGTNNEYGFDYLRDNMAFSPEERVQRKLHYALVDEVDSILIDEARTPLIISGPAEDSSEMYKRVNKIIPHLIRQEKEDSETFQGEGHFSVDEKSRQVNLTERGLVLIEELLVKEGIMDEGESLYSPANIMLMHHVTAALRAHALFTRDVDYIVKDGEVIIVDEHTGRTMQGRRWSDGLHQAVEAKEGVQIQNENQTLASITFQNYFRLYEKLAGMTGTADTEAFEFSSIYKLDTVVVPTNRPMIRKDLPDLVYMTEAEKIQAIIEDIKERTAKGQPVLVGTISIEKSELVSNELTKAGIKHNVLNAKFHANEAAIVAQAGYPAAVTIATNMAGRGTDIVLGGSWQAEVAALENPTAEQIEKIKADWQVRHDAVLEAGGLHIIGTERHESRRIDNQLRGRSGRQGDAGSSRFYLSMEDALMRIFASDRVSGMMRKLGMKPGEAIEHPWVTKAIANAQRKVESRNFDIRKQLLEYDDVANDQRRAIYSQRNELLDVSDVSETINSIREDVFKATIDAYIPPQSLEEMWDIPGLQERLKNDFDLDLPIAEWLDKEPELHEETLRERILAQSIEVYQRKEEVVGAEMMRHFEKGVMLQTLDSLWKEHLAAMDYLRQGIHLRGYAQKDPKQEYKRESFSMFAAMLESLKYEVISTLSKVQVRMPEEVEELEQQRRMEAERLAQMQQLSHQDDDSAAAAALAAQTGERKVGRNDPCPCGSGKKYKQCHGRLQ

SMILES | Percent Effect [1] [%] | Percent Effect [2] [%] | Percent Effect [3] [%] | Percent Effect [4] [%] | Percent Effect [5] [%] | Percent Effect [6] [%] | Percent Effect [7] [%] | Percent Effect [8] [%] | Percent Effect [9] [%] | Percent Effect [10] [%] | Percent Effect [11] [%]
CS(=O)(=O)N1CCCCCC1C1CCN(c2ncccc2C#N)CC1 (stereo unspecified) | -0.308 | -5.26 | 9.82 | 3.04 | 6.58 | 0 | -0.668 | -7.75 | 0.49 | 0 | 2.11
Clc1ccc2cccnc2c1CN1CCCC1Cn1cncn1 (stereo unspecified) | -1.02 | -10.8 | -3.88 | -0.559 | -5.85 | 4.99 | 7.18 | 63.7 | 7.92 | -1.22 | 5.04
CC(NCc1cccnc1)c1ccc(OCC(=O)NC2CC2)cc1 (stereo unspecified) | -4.57 | 1.27 | 10.2 | 0.488 | -2.15 | -0.215 | 12.2 | -0.549 | -2.08 | -2.53 | 4.29
COc1cccc(NC(=O)N(CCO)Cc2ccsc2)c1 | -3.38 | -6.94 | 1.15 | -5.41 | -4.96 | -4.42 | 12.3 | 11.8 | 3.16 | 5.13 | -4.52
O=C(NC(CO)CO)c1coc(COc2cccc(F)c2)n1 | -2.81 | 18.9 | 1.42 | 15.9 | 2.44 | 10.2 | 9.19 | -0.407 | 7.53 | 21 | -4.2
O=C1OC2(CCNCC2)CN1CC(=O)N1CCCC1c1ccco1 (stereo unspecified) | -3.11 | 5.41 | 1.69 | 4.82 | 0.386 | 2.86 | 19.8 | -0.46 | 5.82 | 19.5 | -4.16
O=C(c1cccnc1-n1cncn1)N1CCc2ccccc2C1 | -1.58 | 16.2 | -4 | 13.4 | 4.25 | 1.91 | 8.1 | 4.11 | 5.82 | 9.76 | -2.56
O=C(c1cnn(-c2ccccc2F)c1)N1CCN(CCO)CC1 | -0.313 | 2.67 | -3.7 | 3.26 | 5.36 | 16.1 | 0.698 | -20 | -0.546 | 3.7 | -1.23
CSc1ccc(NC(=O)Nc2ccc3c(c2)N(S(C)(=O)=O)CC3)cc1 | -1.27 | -23.4 | -4.52 | 3.62 | 3.06 | -93.5 | 27.9 | 30.8 | -6.35 | -14.1 | -6.55
CC(C)Cc1noc(CN2CCN(CCO)CC2)n1 | -0.954 | 10.5 | 1.51 | -0.0672 | -2.07 | 0.766 | 12 | 11.2 | 3.43 | 9.76 | -8.48
Cc1cc(-c2cnc(NC3CC3)nc2-c2ccc(C)o2)on1 | -1.85 | 13.3 | 55.8 | 7.93 | 3.54 | -0.233 | 2.56 | 20.4 | 2.13 | 14.1 | -7.02
Cc1cc(NC(=O)CN(C)C2CCCN(c3cccnn3)C2)n(C)n1 (stereo unspecified) | -4.44 | 7.89 | -28.4 | 2.85 | 12.2 | -1.8 | 10.6 | -5.3 | 4.43 | 13.6 | 6.51
Cc1cnn(CC2CCCCN2C(=O)c2ccc3[nH]nnc3c2)c1 (stereo unspecified) | -3.72 | 13 | 5.5 | 1.47 | -2.25 | 2.32 | 14.3 | 22.2 | 6.67 | 9.41 | -11.2
CC(C)N1CCC(NCc2cccnc2N(C)Cc2ccccc2)CC1 | -6.5 | 5.33 | -5.44 | 0.0952 | 0.0974 | 1.04 | 4.01 | -2.28 | 1.64 | 6.17 | -5.77
O=C(c1cccc(CNS(=O)(=O)c2ccccc2F)c1)N1CCCC1 | -3.56 | 15.6 | 1.76 | 3.25 | 2.25 | 0.21 | 5.25 | 24.1 | 5.71 | 18.8 | -5.99
Cc1cccc2c1OCCC2NCc1c(C)nn(C)c1N(C)C (stereo unspecified) | 1.41 | 18.4 | -5.71 | 0.779 | -3.95 | 7.28 | 16.9 | 24.8 | 1.47 | 7.32 | -18.2
